# Laboratory results as given in PubChem BioAssay (NCATS).
# Several values for one entry are separate records, joined by “and”; a condition that tells them apart may be missing. Equal values may be shown once. Inconclusive results are not listed. Activity calls are given as the source filed them. The call rests on the fitted dose curve; in most records, active means well fitted curve in the direction sought with a large enough effect; inconclusive means small, poorly fitted or top-dose-only effect, or another doubt; inactive means no such curve, though single readings can be large; an effect the other way counts as inactive or inconclusive.
# Assays:
# [1] = qHTS of pediatric cancer cell lines to identify multiple opportunities for drug repurposing: Primary screen for U-2 OS cells (AID 1347096); details: U-2 OS viability, CellTiter-Glo luminescence, 48 h; series mostly up to 46 µM; further: nearly all actives have a fitted effect of over 50% in size
# How it was run: (§1)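 Cells (500-1,000/well) in growth media were settled 5 h at 37 degrees C, then given compounds for 48 h. Viability was read as CellTiter-Glo luminescence. Primary runs used MIPE at 11 points (0.78 nM-46 µM) and NPC at 8 points (0.59 nM-46 µM); follow-ups used 11 points.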
# [2] = qHTS of pediatric cancer cell lines to identify multiple opportunities for drug repurposing: Primary screen for Rh18 cells (AID 1347102); details: Rh18 rhabdomyosarcoma viability, CellTiter-Glo luminescence, 48 h; series mostly up to 46 µM; further: nearly all actives have a fitted effect of over 65% in size; further: potency means the concentration at half of the fitted maximal effect
# How it was run: as §1
# [3] = qHTS of pediatric cancer cell lines to identify multiple opportunities for drug repurposing: Primary screen for OHS-50 cells (AID 1347103); details: OHS-50 osteosarcoma viability, CellTiter-Glo luminescence, 48 h; series mostly up to 57.3 µM; further: nearly all actives have a fitted effect of over 40% in size; further: potency means the concentration at half of the fitted maximal effect
# How it was run: (§2)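 Cells (500-1,000/well) rested 5 h, then received compounds for 48 h; metabolically active cells were measured by CellTiter-Glo luminescence. Final concentrations spanned up to 46 µM (MIPE, 11-point) or 0.59 nM-46 µM (NPC, 8-point) in primary screens, 11-point in follow-ups.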
# [4] = qHTS of pediatric cancer cell lines to identify multiple opportunities for drug repurposing: Primary screen for RD cells (AID 1347104); details: RD rhabdomyosarcoma viability, CellTiter-Glo luminescence, 48 h; series mostly up to 46 µM; further: nearly all actives have a fitted effect of over 55% in size; further: potency means the concentration at half of the fitted maximal effect
# How it was run: (§3)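 Luminescence from CellTiter-Glo served as readout of metabolically active cells after 48 h compound exposure. Titrations: MIPE 11-point, from 0.78 nM; NPC 8-point, from 0.59 nM (final). Concentration-response curves came straight from the primary screen.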
# [5] = qHTS of pediatric cancer cell lines to identify multiple opportunities for drug repurposing: Primary screen for MG 63 (6-TG R) cells (AID 1347105); details: MG 63 (6-TG R) viability, CellTiter-Glo, 48 h; series mostly up to 46 µM; further: nearly all actives have a fitted effect of over 50% in size; further: potency means the concentration at half of the fitted maximal effect
# How it was run: as §3
# [6] = qHTS of pediatric cancer cell lines to identify multiple opportunities for drug repurposing: Primary screen for SK-N-SH cells (AID 1347098); details: SK-N-SH viability, CellTiter-Glo luminescence, 48 h; series mostly up to 57 µM; further: nearly all actives have a fitted effect of over 65% in size; further: potency means the concentration at half of the fitted maximal effect
# How it was run: as §2
# [7] = qHTS of pediatric cancer cell lines to identify multiple opportunities for drug repurposing: Primary screen for NB1643 cells (AID 1347099); details: NB1643 neuroblastoma viability, CellTiter-Glo luminescence, 48 h; series mostly up to 46 µM; further: nearly all actives have a fitted effect of over 50% in size; further: potency means the concentration at half of the fitted maximal effect
# How it was run: as §3
# [8] = qHTS of pediatric cancer cell lines to identify multiple opportunities for drug repurposing: Primary screen for LAN-5 cells (AID 1347100); details: LAN-5 neuroblastoma viability, CellTiter-Glo luminescence, 48 h; series mostly up to 46 µM; further: potency means the concentration at half of the fitted maximal effect
# How it was run: as §1
# [9] = qHTS of pediatric cancer cell lines to identify multiple opportunities for drug repurposing: Primary screen for Saos-2 cells (AID 1347097); details: Saos-2 viability, CellTiter-Glo ATP luminescence, 48 h; series mostly up to 46 µM; further: nearly all actives have a fitted effect of over 40% in size; further: potency means the concentration at half of the fitted maximal effect
# How it was run: as §3
# [10] = qHTS of pediatric cancer cell lines to identify multiple opportunities for drug repurposing: Primary screen for BT-12 cells (AID 1347101); details: BT-12 viability, CellTiter-Glo luminescence, 48 h; series mostly up to 57.3 µM; further: potency means the concentration at half of the fitted maximal effect; nearly all actives have a fitted effect of over 25% in size
# How it was run: as §2
compound,measurement,setting,value
COc1ccc(-c2c(-c3ccc(O)cc3O)n[nH]c2C)cc1,Potency,[1],inactive
same,Potency,[2],inactive
same,Potency,[3],44.4 µM (active)
same,Potency,[4],inactive
same,Potency,[5],inactive
CS(=O)(=O)Oc1ccc2c(NC(N)=O)c(C(=O)c3ccc(Cl)cc3Cl)oc2c1,Potency,[6],15.2 µM (active)
same,Potency,[7],3.72 µM (active)
same,Potency,[8],2.09 µM (active)
same,Potency,[3],1.53 µM (active)
same,Potency,[4],13.2 µM (active)
same,Potency,[5],18.7 µM (active)
Nc1ncnc2nc(-c3ccc(N4CCOCC4)nc3)cc(-c3cccc(Br)c3)c12,Potency,[9],inactive
same,Potency,[5],inactive
Oc1cccc(-c2nc(N3CCOCC3)c3oc4ncccc4c3n2)c1,Potency,[9],0.34 µM (active)
same,Potency,[6],0.879 µM (active)
same,Potency,[7],0.215 µM (active)
same,Potency,[8],0.96 µM (active)
same,Potency,[2],0.303 µM (active)
same,Potency,[3],0.444 µM (active)
same,Potency,[4],0.241 µM (active)
same,Potency,[5],0.0855 µM (active)
S=C(NCc1ccc2c(c1)OCO2)N1CCN(c2ncnc3c2oc2ccccc23)CC1,Potency,[6],inactive
same,Potency,[7],8.55 µM (active)
same,Potency,[8],30.3 µM (active)
same,Potency,[3],1.98 µM (active)
same,Potency,[5],inactive
COc1ccc(-c2ccc3c(N4CCOCC4)nc(N4C[C@@H](C)O[C@@H](C)C4)nc3n2)cc1CO,Potency,[7],inactive
same,Potency,[3],0.217 µM (active)
same,Potency,[5],0.187 µM (active)
NNCCc1ccccc1,Potency,[9],inactive
same,Potency,[2],inactive
same,Potency,[3],inactive
same,Potency,[4],inactive
same,Potency,[5],inactive
Cc1cc(Nc2nc(N[C@@H](C)c3ncc(F)cn3)ncc2Cl)n[nH]1,Potency,[9],26.4 µM (active)
same,Potency,[6],15.2 µM (active)
same,Potency,[7],1.32 µM (active)
same,Potency,[10],34.3 µM (active)
same,Potency,[3],15.3 µM (active)
same,Potency,[4],16.6 µM (active)
same,Potency,[5],11.8 µM (active)
Cc1cccc(-c2[nH]c(C(C)(C)C)nc2-c2ccc3nccnc3c2)n1,Potency,[9],1.66 µM (active)
same,Potency,[7],16.6 µM (active)
same,Potency,[10],24.3 µM (active)
same,Potency,[3],6.11 µM (active)
same,Potency,[5],inactive
OCCC#Cc1nc(-c2ccc(F)cc2)c(-c2ccncc2)n1CCCc1ccccc1,Potency,[6],inactive
same,Potency,[8],16.6 µM (active)
same,Potency,[3],27.3 µM (active)
same,Potency,[5],29.6 µM (active)
Cn1cnc2c(F)c(Nc3ccc(Br)cc3Cl)c(C(=O)NOCCO)cc21,Potency,[7],9.35 µM (active)
same,Potency,[3],inactive
C[C@@H]1CN(Cc2ccc(F)cc2)[C@@H](C)CN1C(=O)c1cc2c(C(=O)C(=O)N(C)C)cn(C)c2cc1Cl,Potency,[4],0.833 µM (active)
CCc1cncnc1N1CCN(Cc2nc3ccc(C(F)(F)F)cc3[nH]2)CC1,Potency,[1],inactive
same,Potency,[10],12.2 µM (active)
same,Potency,[3],15.3 µM (active)
Cc1cc2c(F)c(Oc3ncnn4cc(OC[C@@H](C)O)c(C)c34)ccc2[nH]1,Potency,[9],18.7 µM (active)
same,Potency,[6],24.1 µM (active)
same,Potency,[8],20.9 µM (active)
same,Potency,[3],30.6 µM (active)
COc1cc(Nc2ncc3c(n2)-c2ccc(Cl)cc2C(c2c(F)cccc2OC)=NC3)ccc1C(=O)O,Potency,[9],4.69 µM (active)
same,Potency,[6],8.57 µM (active)
same,Potency,[8],0.0093 µM (active)
same,Potency,[2],20.9 µM (active)
same,Potency,[5],5.9 µM (active)
Cc1ccc(NC(=O)c2cccc(C(C)(C)C#N)c2)cc1Nc1ccc2ncn(C)c(=O)c2c1,Potency,[6],24.1 µM (active)
same,Potency,[4],1.18 µM (active)
same,Potency,[5],inactive
CC[C@H](Nc1ncnc2nc[nH]c12)c1nc2cccc(F)c2c(=O)n1-c1ccccc1,Potency,[9],9.35 µM (active)
same,Potency,[6],7.64 µM (active)
same,Potency,[8],20.9 µM (active)
same,Potency,[3],6.85 µM (active)
same,Potency,[5],2.35 µM (active)
CCOc1ccc(Cc2cc([C@@H]3O[C@H](CO)[C@@H](O)[C@H](O)[C@@H]3O)ccc2Cl)cc1,Potency,[1],inactive
same,Potency,[5],inactive
CN(C)c1ccc(Nc2nc(N)n(C(=O)c3c(F)cccc3F)n2)cc1,Potency,[9],16.6 µM (active)
same,Potency,[6],3.83 µM (active)
same,Potency,[8],0.833 µM (active)
same,Potency,[2],inactive
same,Potency,[5],18.7 µM (active)
CCCS(=O)(=O)Nc1ccc(F)c(C(=O)c2c[nH]c3ncc(-c4ccc(Cl)cc4)cc23)c1F,Potency,[6],4.82 µM (active)
same,Potency,[7],3.32 µM (active)
same,Potency,[8],20.9 µM (active)
same,Potency,[3],6.85 µM (active)
same,Potency,[4],18.7 µM (active)
same,Potency,[5],14.8 µM (active)
CCOC(=O)N[C@@H]1CC[C@@H]2[C@@H](C1)C[C@H]1C(=O)O[C@H](C)[C@H]1[C@@H]2C=Cc1ccc(-c2cccc(F)c2)cn1,Potency,[9],5.9 µM (active)
same,Potency,[6],21.5 µM (active)
same,Potency,[7],16.6 µM (active)
same,Potency,[2],inactive
same,Potency,[5],inactive
Cn1cnc([N+](=O)[O-])c1Sc1ncnc2nc[nH]c12,Potency,[9],inactive
same,Potency,[8],6.79 µM (active) and 5.26 µM (active)
same,Potency,[2],inactive
same,Potency,[3],1.4 µM (active) and 3.47 µM (active) and 3.06 µM (active)
same,Potency,[4],inactive
same,Potency,[5],inactive
O=C(NOC[C@H](O)CO)c1ccc(F)c(F)c1Nc1ccc(I)cc1F,Potency,[9],inactive
same,Potency,[6],0.341 µM (active)
same,Potency,[2],inactive
same,Potency,[3],inactive
same,Potency,[4],0.0935 µM (active)
COc1ccc(-c2ccc3c(N4CCOC[C@H]4C)nc(N4CCOC[C@H]4C)nc3n2)cc1CO,Potency,[9],0.469 µM (active)
same,Potency,[6],inactive
same,Potency,[3],0.0544 µM (active)
same,Potency,[4],0.0372 µM (active)
same,Potency,[5],0.0187 µM (active)
CCCS(=O)(=O)Nc1ccc(F)c(C(=O)c2c[nH]c3ncc(Cl)cc23)c1F,Potency,[9],11.8 µM (active)
same,Potency,[6],19.2 µM (active)
same,Potency,[7],20.9 µM (active)
same,Potency,[3],13.7 µM (active)
same,Potency,[4],18.7 µM (active)
COc1ccc(C2=N[C@H](c3ccc(Cl)cc3)[C@H](c3ccc(Cl)cc3)N2C(=O)N2CCNC(=O)C2)c(OC(C)C)c1,Potency,[9],23.5 µM (active)
same,Potency,[6],3.83 µM (active)
same,Potency,[8],2.35 µM (active)
same,Potency,[10],24.3 µM (active)
COc1cc(F)c(F)c(Nc2ccc(I)cc2F)c1NS(=O)(=O)C1(C[C@H](O)CO)CC1,Potency,[7],inactive
same,Potency,[8],inactive
same,Potency,[2],inactive
same,Potency,[5],inactive
CNC(=O)c1ccccc1Sc1ccc2c(/C=C/c3ccccn3)n[nH]c2c1,Potency,[9],13.3 µM (active)
same,Potency,[10],17.4 µM (active)
same,Potency,[2],10.6 µM (active)
same,Potency,[3],17.4 µM (active)
same,Potency,[4],inactive
